Assay outcomes as filed in PubChem.
An excerpt weighted towards active compounds, which were near 4.5% of everything screened.
Rpn11 block – inhibitors of human proteasome Rpn11 | O00487 | human 26S proteasome, Ub4-pepOG fluorescence polarization; 20S core pre-blocked with epoxomicin | actives 0.59% (n = 360,000) | inhibition, % at 20 µM;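 active = inhibition at 20 µM, scaled to each plate's controls, above about 33%, limit read from the data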
Target sequence (O00487 whole entry, looked up): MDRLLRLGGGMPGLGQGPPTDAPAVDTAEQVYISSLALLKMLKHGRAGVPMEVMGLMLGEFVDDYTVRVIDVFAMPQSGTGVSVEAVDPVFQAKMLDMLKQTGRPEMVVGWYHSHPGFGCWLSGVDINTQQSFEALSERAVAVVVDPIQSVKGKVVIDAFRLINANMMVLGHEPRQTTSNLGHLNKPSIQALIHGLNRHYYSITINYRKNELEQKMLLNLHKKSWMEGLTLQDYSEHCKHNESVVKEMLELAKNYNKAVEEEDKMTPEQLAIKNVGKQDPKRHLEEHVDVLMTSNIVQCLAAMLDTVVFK
GRIN3A LBD mod – modulators (binders) of human NR3A ligand-binding domain; NR3A LBD differential scanning fluorimetry, Tm shift; 0% = protein alone, 100% = glycine-bound protein; AID 1259313; actives 2.5% (n = 340,000); Tm shift relative to glycine control, % at 25 µM;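 active = melting temperature shift of at least 10% of the positive control shift, at one fixed dose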
TPT1 inh – blocks Candida albicans tRNA 2'-phosphotransferase. actives 0.81% (n = 300,000). AID 1962. inhibition, % at 5 µM. recombinant caTPT1, FP RNA substrate dephosphorylation;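 active = inhibition above the mean of all tested compounds plus 3 SD, set per screening campaign, cut at about 24% in these data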;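 note: plate controls were DMSO alone for no effect and ferristatin control at 100 nM for full effect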
ZTA DNA inh – blocks Epstein-Barr virus ZTA, an EBNA-1 counter-screen; P03206; ZTA-DNA binding, fluorescence polarization; inhibition, % at 11 µM; actives 0.15% (n = 320,000); AID 2234; in the data active = inhibition above about 33%
Target sequence (P03206 whole entry, looked up): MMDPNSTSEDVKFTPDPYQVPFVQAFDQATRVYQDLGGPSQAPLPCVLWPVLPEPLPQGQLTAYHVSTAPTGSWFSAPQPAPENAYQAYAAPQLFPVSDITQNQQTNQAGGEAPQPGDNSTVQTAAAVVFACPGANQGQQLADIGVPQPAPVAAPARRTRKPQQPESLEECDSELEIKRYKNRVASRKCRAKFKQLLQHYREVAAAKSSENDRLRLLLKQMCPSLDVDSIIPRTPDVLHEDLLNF
EBNA-1 inhibitor – blocks EBNA-1 binding to DNA; EBNA-1 DNA binding, fluorescence polarization; inhibition, % at 14.8 µM; actives 0.34% (n = 300,000); in the data active = inhibition above about 28%
dFosB activator – enhances mouse delta FosB homodimer DNA binding; P13346; purified delta FosB, TAMRA-CDK5 oligo fluorescence polarization; percent of positive-control signal above neutral wells; activation, % at 25 µM; actives 0.99% (n = 340,000);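 active = mean activation above about 17%, with every replicate also reaching it, limit read from the data, passing the limit was not always enough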
* hit, by the source's call; x = no result shown; + = active, no number.

SMILES | Rpn11 block | GRIN3A LBD mod | TPT1 inh | ZTA DNA inh | EBNA-1 inhibitor | dFosB activator
COc1ccc(OC)c(Nc2c3ccccc3nc3ccccc23)c1 | 3 | x | -3 | -15 | 0 | 37*
C=CCC[C@@H](Cc1ccc(F)cc1)C(=O)OCCNC(=O)[C@@H](CC=C)CC(=O)N[C@@H](CO)Cc1ccccc1 | 3 | 23* | x | x | x | -15
Cc1ccc(OCC(=O)NCCCNC(=O)c2ccc(C)nc2)cc1 | 2 | -1 | -1 | 6 | -8 | -3
COc1ccc2[nH]c(=O)c(CN(Cc3cccs3)C(=S)Nc3ccccc3)cc2c1 | x | x | -5 | -11 | 1 | x
CN(C)c1nc(N)nc2c1ncn2C1OC(CO)CC1O (stereo unspecified) | 2 | x | x | x | x | x
CC(C)(C)c1ccc(C(=O)OCC(=O)Nc2sc3c(c2C#N)CCC3)cc1 | 5 | 3 | 0 | -17 | 1 | 0
Cc1ccc(NC(=O)CNC(=O)c2cccs2)cc1S(=O)(=O)Nc1ccc(Cl)cc1 | -5 | 12* | -3 | -6 | 1 | 0
CCOC(=O)C(Oc1ccc2c(-c3ccccc3)cc(=O)oc2c1C)c1ccccc1 (stereo unspecified) | -6 | 14* | 0 | -6 | -8 | 0
Cc1occc1C(=O)N1CCN(c2ccccc2)CC1 | -4 | 12* | 1 | -9 | -8 | 0
CC(=O)c1c(O)cc2c3c1OC(C)(C)C1CCC(C)(CC31)O2 (stereo unspecified) | 0 | x | x | x | x | x
Cc1cc(NC(=O)/C=C/c2ccc(F)cc2)n(-c2nc3ccccc3[nH]2)n1 | 3 | 12* | 1 | 2 | -10 | -13
CC(C)Cn1c(SCC(=O)NC2CC2)nc2ccccc21 | 4 | x | x | x | x | x
Cc1ccc(NCc2nnc(SCC(=O)Nc3cc(C)on3)n2C)cc1 | 3 | -1 | -5 | 2 | 4 | -3
COCCn1c(=NC(=O)c2ccc(S(=O)(=O)N3CCc4ccccc4C3)cc2)sc2cc(S(N)(=O)=O)ccc21 | 3 | 25* | -2 | -22 | -5 | -10
CC1(C)Nc2ccccc2C(=O)N1c1ccc(Br)cc1 | -8 | 13* | -1 | -14 | -10 | -7
Cc1cc(Nc2ccc(Br)cc2)nc(-c2ccccc2O)n1 | 2 | 29* | 3 | 16 | 4 | 13
O=C(Nc1cccc(Cl)c1)Nc1sccc1-c1nc2ccccc2s1 | x | 29* | 11 | -5 | 0 | 3
O=C(Nc1ccc(Cl)c(Cl)c1)Nc1ccc(Br)cc1F | -3 | 40* | -3 | -6 | -5 | 1
CCOc1ccc(C(=O)OCC(=O)NCCCc2ccccc2)cc1 | -3 | -1 | 1 | -8 | -12 | -11
CCOC(=O)c1c(C)nc(C)c(C(=O)OCC)c1-c1ccco1 | -12 | 5 | -1 | -5 | 2 | -8
C[C@@H]1ON(C)[C@H]2C[C@H]3c4cc(-c5cccc(F)c5)ccc4CCN3C(=O)[C@@H]12 | 4 | -1 | x | x | x | -8
Cc1nc(-c2ccccc2)sc1C(N)=O | 1 | 19* | -4 | 0 | 3 | -13
COc1ccc(/C(C)=N\NS(C)(=O)=O)c(OC)c1 | 1 | -4 | -3 | 13 | 9 | -4
CCOC(=O)C1(CC2CCCCO2)CCN(C(=O)Nc2cccc(SC)c2)CC1 (stereo unspecified) | 5 | 11* | -4 | 6 | -19 | -6
CC(=O)c1ccc(S(=O)(=O)N2CCC(NC(=O)Nc3cccc(F)c3)CC2)cc1 | -5 | -4 | 2 | -7 | -1 | -10
SMILES | Rpn11 block | GRIN3A LBD mod | TPT1 inh | ZTA DNA inh | EBNA-1 inhibitor | dFosB activator
Cc1ccc(C(=O)Nc2ccc(Br)c(C(F)(F)F)c2)cc1 | -1 | 10* | -4 | -4 | -4 | 0
COc1ccc(S(=O)(=O)N2C[C@H]3CON(C)[C@H]3C[C@H]2c2ccc(-c3cc4ccccc4o3)cc2)cc1 | 4 | x | x | x | x | x
CC(C)[C@@H](N)C(=O)N/N=C/c1ccc2nccnc2c1 | -3 | 11* | -2 | -12 | -16 | -7
CCCCCCc1cc2cc(S(=O)(=O)c3ccc(F)cc3)c(=O)oc2cc1O | 11 | 1 | 17 | 6 | -6 | 6
CCOc1ccc(S(=O)(=O)NNS(=O)(=O)c2ccc(C)cc2C)cc1 | 0 | 1 | -5 | -16 | 3 | -7
COc1ccc(CN(C)C(=O)C2CSC3(C)CCC(=O)N23)cc1OC (stereo unspecified) | 0 | 0 | x | 16 | x | -1
O=C(c1ccccn1)N1CCCC(N2CCN(c3ccc(F)cc3)CC2)C1 (stereo unspecified) | 3 | 0 | -2 | 5 | 3 | -2
O=C(Nc1cccc(-c2nc3ncccc3o2)c1)c1sc2cc(Cl)ccc2c1Cl | + | -1 | 0 | -6 | -3 | -1
CC(C)=CC(=O)Nc1ccc(OCc2ccccc2)cc1 | -1 | 28* | -3 | -1 | 10 | -8
Cc1ccc(NS(=O)(=O)c2cc([N+](=O)[O-])ccc2NNC(=S)Nc2cc(C)ccc2C)c(C)c1 | 30 | 20* | 8 | 2 | 8 | -1
O=C(/C=C/c1cccc([N+](=O)[O-])c1)Nc1cccc(NC(=O)c2ccco2)c1 | 2 | 27* | 0 | 4 | 9 | -2
O=C(NNc1c2ccccc2nc2ccccc12)c1ccccc1O | -21 | 18* | 9 | -26 | 5 | -1
Cn1c(=O)c2c(-c3ccc(OC(F)F)cc3)cc(-c3ccccc3)nc2n(C)c1=O | x | -2 | -1 | 19 | 12 | x
NC(=S)N/N=C/c1ccc(C23CC4CC(CC(C4)C2)C3)cc1 | x | 10* | 1 | 3 | -7 | x
O=C(CN1C(=O)NC(Cc2c[nH]c3ccccc23)C1=O)Nc1cccc(S(=O)(=O)N2CCCC2)c1 (stereo unspecified) | 3 | -4 | -5 | -11 | -7 | 2
CCOC(=O)c1sc(N/N=C/c2ccccc2)nc1C | 10 | -11 | 0 | -19 | 2 | 0
Fc1ccc(-[n+]2nc(Nc3ccccc3)sc2-c2c3ccccc3cc3ccccc23)cc1 | 5 | -12 | -4 | -15 | -2 | 31*
FC(F)(F)c1cccc(NC(=S)N(CCCN2CCCC2)Cc2cccn2Cc2ccc(Cl)cc2)c1 | 5 | -8 | -2 | 10 | -3 | 45*
CC(=O)Nc1ccc(S(=O)(=O)N2CCC(C(=O)NCCC(=O)NCc3ccccc3)CC2)cc1 | -13 | 0 | -2 | 6 | 4 | -6
Cc1nnc(SCC2=C(C(=O)O)N3C(=O)C(NC(=O)COc4ccccc4)C3SC2)s1 (stereo unspecified) | 1 | 3 | x | x | x | -8
O=C(COC(=O)/C=C/c1cccs1)Nc1ccc(F)cc1 | 3 | 16* | x | 5 | x | 3
O=C1C=C(c2ccc3[nH]ccc3c2)C[C@@H](c2ccc(F)cc2)C1 | 0 | 21* | x | -17 | x | -9
